We go through 15 molecules from PubChem BioAssay.

Assay [1] can be described thus: compound effects on lung adenocarcinoma cell viability – A549, calcein-AM fluorescence, 48 h, basal, profiling panel (AID 1162). The settings on record: higher = more signal.
Assay [2] can be described thus: compound effects on differentiated 3T3-L1 adipocyte viability – cell-based, 3T3-L1 adipocytes, calcein-AM fluorescence, 48 h, basal, profiling panel (AID 1163). The following applies: 3T3-L1 adipocytes viability, higher = more signal.
The nature of assay [3]: compound effects on hepatocellular carcinoma cell viability – HepG2, calcein-AM fluorescence, 48 h, basal, profiling panel (AID 1164). The settings on record: higher = more signal.
Assay [4] in a line: compound effects on multiple myeloma cell viability – MM1S, calcein-AM fluorescence, 48 h, basal, profiling panel (AID 1165).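 Further: viability of MM1S multiple myeloma cells under basal unstimulated conditions.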 The following applies: higher = more signal.
Assay [5] can be described thus: calcein-AM signal in unstimulated myeloma cells – cell-based, calcein-AM fluorescence, 48 h, PK04 Diversity Set, profiling panel (AID 1166).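 Further: cells grown under basal conditions without added stimulus.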 The settings on record: RPMI8226 myeloma viability, higher = more signal.
Assay [6] in a line: JC-1 mitochondrial signal, unstimulated HepG2 cells – cell-based, JC-1 fluorescence, 24 h, 100 nL compound, profiling panel (AID 1167). The settings on record: HepG2 mitochondrial potential, higher = more signal.
Assay [7] in a line: JC-1 mitochondrial signal, unstimulated adipocytes – cell-based, JC-1 fluorescence, 3T3-L1 adipocytes, 24 h, 100 nL compound, profiling panel (AID 1168). The settings on record: JC-1 mitochondrial fluorescence, higher = more signal, called active from +8 up or from −8 down.
Assay [8] can be described thus: JC-1 mitochondrial signal, unstimulated myeloma cells – cell-based, JC-1 fluorescence, RPMI8226, 24 h, 100 nL compound, profiling panel (AID 1169). The following applies: JC-1 mitochondrial potential fluorescence, higher = more signal.
A short description of assay [9]: JC-1 mitochondrial signal, unstimulated MM1S myeloma – cell-based, JC-1 fluorescence, 24 h, 100 nL compound, profiling panel (AID 1170). The settings on record: MM1S mitochondrial potential, higher = more signal.
Assay [10] in a line: resazurin metabolic signal in A549 cells – cell-based, resazurin fluorescence, 24 h, PK04 Diversity Set, profiling panel (AID 1171). The following applies: A549 viability, higher = more signal, called active from +8 up or from −8 down.

Structures are written as SMILES. The source made the active and inactive calls.
Further: test concentration not given here.

On to `COC(=O)[C@]1(Cc2ccccc2N=[N+]=[N-])N=C(c2ccc(OCCCO)cc2)O[C@@H]1c1ccccc1`, for which the z-score was -3.71 in [1]; 0.561 in [2]; -5.71 in assay [3]; -3.66 in assay [4]; -4.01 in [5]; -2.54 in assay [6]. For the same molecule, the z-score was 0.911 (inactive) in assay [7], -1.01 in [8], -2.86 in assay [9] and -5.19 (inactive) in assay [10].

As for `Cc1ccc(S[C@]2(C(=O)NCCN3CCOCC3)CC(=O)N(C3Cc4ccccc4C3)[C@@H]2c2ccc(CO)cc2)cc1`, the z-score in assay [1] was -0.215; in assay [2] it was -0.143; in assay [3], -0.619; in assay [4], -0.0655; in [5], 0.0047; in assay [6], 0.699. For the same molecule, the z-score in assay [7] was 0.242 (inactive); in assay [8], 0.794; in assay [9] it was -0.0188; in [10], 0.665 (inactive).

Take `CN(C)C(=O)[C@@]1(CCC(=O)OC(C)(C)C)COC(c2ccc(OCCCO)cc2)=N1`: the z-score is 0.236 in assay [1]; -0.417 in assay [2]; 0.306 in [3]; 0.0475 in [4]; 0.0972 in assay [5]; -0.868 in assay [6]. Also, the z-score in assay [7] is 0.0942 (inactive); in assay [8], 0.0733; in assay [9], -1.14; in assay [10], 0.594 (inactive).

Consider `CC(C)(C)OC(=O)CC[C@@]1(C(=O)N2CCCCC2)N=C(c2ccc(OCCCO)cc2)O[C@@H]1c1ccccc1CN=[N+]=[N-]`, for which the z-score in assay [1] is 0.708; in [2] it was -0.125; in [3], 1.25; in assay [4] it was -3.47; in assay [5] it was -0.624; in [6] it was 2.12. In addition, the z-score was -0.405 (inactive) in assay [7], -0.863 in assay [8], -0.995 in assay [9] and 0.642 (inactive) in [10].

As to `COc1ccc([Si](C)(C)[C@H]2[C@H](CCn3cc(CCO)nn3)O[C@@]3(C(=O)N(Cc4cccc(N5C(=O)c6cccc7cccc5c67)c4)c4ccccc43)[C@@H]2C)cc1`, the z-score in assay [1] was -1.05; in assay [2], -0.354; in assay [3], -4.39; in [4] it was -2.83; in assay [5] it was -4.51; in [6], 1.6. Moreover, the z-score in [7] is 2.9 (inactive); in [8] it was -1.05; in [9], -2.03; in assay [10] it was -3.05 (inactive).

As to `COCCOC(=O)N1C(=O)[C@@]2(c3cc(C#CCCO)ccc31)[C@H](c1ccc(OCCO)cc1)N1[C@H](c3ccccc3)[C@H](c3ccccc3)OC(=O)[C@H]1[C@@H]2C(=O)N1CCc2cc(OC)c(OC)cc2C1`, the z-score was -0.874 in assay [1]; 0.586 in [2]; 0.863 in [3]; 0.541 in assay [4]; 0.263 in assay [5]; -0.0698 in [6]. Moreover, the z-score in [7] was 1.79 (inactive); in assay [8] it was -0.299; in [9] it was -1.48; in [10], -0.533 (inactive).

For the molecule `Cc1cc(C)c(C(O)C2C=CC3C(=O)N(c4ccccc4)C(=O)C3N2Nc2ccccc2)c(C)c1` (stereo not given), the z-score in [1] was 0.479; in assay [2] it was -1.35; in [3], 1.37; in [4], 0.541; in assay [5], 0.281; in assay [6] it was -1.21. The z-score in assay [7] was -0.422 (inactive); in assay [8], -0.225; in assay [9], -0.425; in assay [10], -0.825 (inactive).

Consider `[N-]=[N+]=Nc1ccccc1[C@H]1OC(c2ccc(OCCCO)cc2)=N[C@@]1(Cc1ccccc1)C(=O)NCc1ccccc1`, for which the z-score is -1.16 in [1]; 0.491 in assay [2]; -1.07 in assay [3]; -1.04 in assay [4]; -3.84 in assay [5]; 0.671 in assay [6]. Also, the z-score is -1.17 (inactive) in assay [7], -1.16 in assay [8], -2.17 in assay [9] and -1.56 (inactive) in assay [10].

In the case of `C#CCNS(=O)(=O)N(C)C`, the z-score in [1] was -0.277; in assay [2], -0.738; in assay [3], 0.759; in [4], 0.716; in assay [5], -0.227; in assay [6], 0.563. The z-score in assay [7] is 0.48 (inactive); in [8], 0.0262; in assay [9] it was -0.777; in assay [10], 0.943 (inactive).

In the case of `CC(C)CN1C(=O)[C@@]2(Cc3ccccc31)c1ccccc1C(=O)N(Cc1ccccc1)[C@H]2c1ccc(CO)cc1`, the z-score in [1] is -0.225; in [2], -0.0208; in [3], -0.134; in assay [4], -0.688; in [5], -0.152; in assay [6], -0.529. Further, the z-score in assay [7] is -0.224 (inactive); in [8] it was 0.0482; in [9], 1.07; in [10], -0.252 (inactive).

Regarding `NC(=O)[C@H]1[C@@H]2C(=O)O[C@@H](c3ccccc3)[C@@H](c3ccccc3)N2[C@@H](c2ccc(O)cc2)[C@]12C(=O)Nc1ccc(C#CC3(O)CCCCCC3)cc12`, the z-score in [1] was 0.205; in assay [2], 1.54; in assay [3], 0.961; in assay [4], -1.13; in assay [5], -4.08; in assay [6], -1.39. In addition, the z-score in [7] was -0.575 (inactive); in assay [8], -0.808; in [9] it was -0.184; in [10], 0.995 (inactive).

On to `COc1ccc([Si](C)(C)[C@@H]2[C@@H](CCO)O[C@]3(C(=O)N(Cc4cccc(N5C(=O)COc6ccccc65)c4)c4ccccc43)[C@H]2C)cc1`, for which the z-score in assay [1] is -2.03; in [2], 0.574; in [3], -4.17; in [4], -2.95; in [5], -4.16; in assay [6] it was -0.527. Moreover, the z-score is 0.351 (inactive) in assay [7], -1.09 in assay [8], -1.7 in [9] and -2.6 (inactive) in assay [10].

In the case of `COc1ccc([Si](C)(C)[C@@H]2[C@@H](CCO)O[C@]3(C(=O)N(Cc4ccccc4)c4ccc(N5CCCCC5=O)cc43)[C@H]2C)cc1`, the z-score in assay [1] is -0.887; in assay [2] it was 2.07; in [3] it was -1.02; in assay [4], -1.58; in [5] it was -4.08; in assay [6], 0.311. Further, the z-score is -0.258 (inactive) in [7], -0.776 in [8], -0.786 in [9] and -1.88 (inactive) in assay [10].

As to `C=CCC(OC(C)=O)[C@@H]1[C@@H](N(Cc2ccc(-c3ccccc3)cc2)C(=O)Cc2ccc(OC)cc2)c2cc(OCCCO)ccc2N1C(=O)c1ccc(-c2ccccc2)cc1` (stereo not given in full), the z-score in assay [1] is 0.817; in [2] it was 0.397; in assay [3] it was 1.3; in assay [4], 0.366; in assay [5], 0.368; in assay [6] it was 3.34. Further, the z-score in [7] was 0.269 (inactive); in assay [8], 0.298; in assay [9], 0.494; in [10], 1.21 (inactive).

Turning to `COC(=O)[C@@]1(Cc2ccccc2)[C@H]2c3cc(C(=O)N4CCCC4)n(CCO)c3C[C@H]2CN1C(=O)c1ccccc1`, the z-score in [1] was -0.258; in assay [2] it was 0.577; in assay [3], 0.345; in assay [4] it was -0.867; in [5] it was 0.688; in [6], 0.844. Also, the z-score was 0.671 (inactive) in [7], 0.0245 in assay [8], -0.77 in [9] and -0.103 (inactive) in assay [10].
